LmPK inh – inhibitors of Leishmania mexicana pyruvate kinase; purified LmPK, Kinase-Glo ATP luminescence, 1 h; Potency, µM (top dose mostly 57.5 µM), without a hit: at the highest dose activity change, negative = inhibition, usual class: inhibitors; 290,000 compounds, 0.37% hits; AID 1721; also: potency is read from the fitted curve at half-maximal effect; % is scaled to controls: 0 for no effect and ±100 for the full control effect
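Screened at intermediate enzyme activity to detect both inhibitors and activators: LmPK at 0.1 nM, with a 0.5 nM enzyme column as activation reference. PEP 0.5 mM, ADP 0.1 mM; ATP detected by luminescence after 1 h.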
Tb PYK inh – inhibitors of Trypanosoma brucei pyruvate kinase; TbPYK enzyme, Kinase-Glo Plus ATP luminescence, 45 min; Potency, µM (doses to about 76.8 µM), for the others: at the top dose activity, negative = inhibition, usual class: inhibitors; 410,000 compounds, 0.12% hits; AID 624173; also: potency is read from the fitted curve at half-maximal effect; % is scaled to controls: 0 for no effect and ±100 for the full control effect; nearly all actives have a fitted effect of over 50% in size
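Enzyme and substrate buffer are dispensed first and compound is pin-transferred. ADP at 130 uM final then starts the reaction, which runs 45 min at room temperature. Detection reagent is added for 10 min before luminescence is imaged.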
Cycloheximide cs – affects cycloheximide protein synthesis inhibition readout, counter-screen. 300,000 compounds, 12% hits. cell reporter, cycloheximide protein synthesis inhibition counterscreen. max response, %; in the data active = max response mostly above about 13%, no sharp cut-off; inactive = mostly below about 14%; also: read at 38.3 µM for the half of the compounds with a filed dose; 0% is about no effect
Shiga toxin inh – Shiga toxin inhibition | Vero cells, Shiga toxin protein synthesis inhibition reporter | inhibition, % at 38.7 µM | 290,000 compounds, 9.2% hits; in the data active = inhibition mostly above about 28%, no sharp cut-off; inactive = mostly below about 43%; also: 0% is about no effect
Giardia FBPA inh – blocks Giardia fructose-bisphosphate aldolase activity. Potency, µM (titrated, usually from 59.6 µM), for inactives: top-dose activity, negative = inhibition, usual class: inhibitors. A8B2U2. 290,000 compounds, 0.71% hits. purified Giardia FBPA; also: potency is read from the fitted curve at half-maximal effect; % is scaled to controls: 0 for no effect and ±100 for the full control effect; nearly all actives have a fitted effect of over 55% in size
Target sequence (A8B2U2 whole entry, looked up): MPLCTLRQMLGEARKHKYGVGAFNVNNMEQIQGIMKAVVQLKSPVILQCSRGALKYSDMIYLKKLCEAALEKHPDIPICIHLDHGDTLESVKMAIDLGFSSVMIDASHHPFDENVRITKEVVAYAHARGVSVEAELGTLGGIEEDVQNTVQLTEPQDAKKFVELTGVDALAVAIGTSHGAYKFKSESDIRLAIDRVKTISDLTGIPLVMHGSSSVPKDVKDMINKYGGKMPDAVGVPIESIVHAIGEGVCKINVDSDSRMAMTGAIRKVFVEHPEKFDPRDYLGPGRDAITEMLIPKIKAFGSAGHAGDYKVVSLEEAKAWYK
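Giardia FBPA (40 nM reagent) was preincubated 10 min at RT with compound (up to 57.5 uM final), then substrate plus GAPDH/TPI/NAD/arsenate coupling system with diaphorase/resazurin was added; resorufin fluorescence (525/598 nm) was read after 20 min.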
Sm TGR inh – S. mansoni TGR enzyme inhibition. Q962Y6. purified TGR, DTNB reduction, TNB absorbance 405 nm. Potency, µM (top dose mostly 114 µM), for inactives: at the top dose activity change, negative = inhibition, actives largely listed as inhibitors. 360,000 compounds, 3% hits. AID 485364; also: potency is read from the fitted curve at half-maximal effect; % is scaled to controls: 0 for no effect and ±100 for the full control effect; nearly all actives have a fitted effect of over 60% in size
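Kinetic colorimetric format: TGR-catalysed, NADPH-driven DTNB reduction monitored via TNB absorbance. Enzyme dispensed at 20 nM; compound exposure 15 min at room temperature before reaction start.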
* = called active by the depositor; [ ] = another dose, or the depositor's remark. This excerpt belongs to a sample that is enriched for hits. Unless noted, calls follow the shape of the dose curve; as a rule, active = well fitted curve in the direction sought with a large enough effect; inconclusive = small, poorly fitted or top-dose-only effect, or another doubt; inactive = no such curve, though single readings can be large; an effect the other way counts as inactive or inconclusive.

`O=C1NC2(CCCCO2)CO1` (centres undefined) gave LmPK inh -5%, Tb PYK inh 0%, Cycloheximide cs -1, Shiga toxin inh -3, Giardia FBPA inh -1% and Sm TGR inh -16%.
`O=C(Nc1cccc(Br)c1)Nc1nc2c(s1)CCCCCC2` gave Tb PYK inh -8% and Sm TGR inh 10%.
O=C(N/N=C/c1ccncc1)c1cccc(NC(=O)c2ccc(Cl)cc2)c1 was read as LmPK inh -1%, Tb PYK inh 0%, Cycloheximide cs 11, Shiga toxin inh 20, Giardia FBPA inh 2% and Sm TGR inh -8%.
`Cc1ccc(NC(=S)NC(C)(C)C)c([N+](=O)[O-])c1` gave LmPK inh 2%, Tb PYK inh -4%, Cycloheximide cs 26*, Shiga toxin inh 25, Giardia FBPA inh -21% and Sm TGR inh -7%.
Screening Cn1ccc(C(=O)N/N=C/c2c[nH]c3ccccc23)n1 returned LmPK inh 0%, Tb PYK inh 2%, Cycloheximide cs 45*, Shiga toxin inh 59*, Giardia FBPA inh 4% and Sm TGR inh 4%.
O=c1ccc2cccc([N+](=O)[O-])c2[nH]1 was read as Tb PYK inh -1%.
For CCc1c(C)c(C#N)c2[nH]c3ccccc3n2c1=S the results were LmPK inh inconclusive, Tb PYK inh 14µM*, Cycloheximide cs -2, Shiga toxin inh -5, Giardia FBPA inh inconclusive and Sm TGR inh 0.56µM*.
Screening Cc1ccc(/C=C/C(=O)N2CCN(S(=O)(=O)c3c(C)c(C)cc(C)c3C)CC2)o1 returned LmPK inh 1%, Tb PYK inh inconclusive, Cycloheximide cs -3, Shiga toxin inh -8, Giardia FBPA inh 0% and Sm TGR inh 10µM*.
`O=C(CCCCCCCC(=O)c1ccccc1)c1ccccc1` gave LmPK inh -1%, Tb PYK inh 5%, Cycloheximide cs 7, Shiga toxin inh -5, Giardia FBPA inh 1% and Sm TGR inh 1%.
`Cc1c2cnn(CC(=O)N3CCC4(CC3)OCCO4)c(=O)c2c(C)n1Cc1ccccc1` gave LmPK inh -9%, Tb PYK inh 6%, Cycloheximide cs -2, Shiga toxin inh -14, Giardia FBPA inh 0% and Sm TGR inh 6%.
CCc1ccc2oc(-c3cc(N)cc(C)c3O)nc2c1 was read as LmPK inh -9%, Tb PYK inh -9%, Cycloheximide cs 36*, Shiga toxin inh 80*, Giardia FBPA inh -16% and Sm TGR inh -26%.
`O=C(NC(=S)Nc1ccc(Cc2ccncc2)cc1)c1ccccc1Cl` gave LmPK inh 2%, Tb PYK inh 7%, Cycloheximide cs 0, Shiga toxin inh -7, Giardia FBPA inh -1% and Sm TGR inh -14%.
O=C(NCCN1C(=O)C2C3C=CC(C3)C2C1=O)Nc1cccnc1 (centres undefined) was read as LmPK inh 7%, Tb PYK inh -1%, Cycloheximide cs -4, Shiga toxin inh -10, Giardia FBPA inh 1% and Sm TGR inh -32%.
`COCCN(C(=O)C1=COCCO1)c1c(N)n(CC(C)C)c(=O)[nH]c1=O` gave Tb PYK inh 0% and Sm TGR inh 6%.
For CCOC(=O)CCN1C(=O)[C@H]2[C@H]3[C@H](O)[C@H](O)C/C(=N/NC(=O)OCC)[C@@H]3CC[C@@H]2C1=O the results were Giardia FBPA inh 1%[12.9 µM].
Screening Cc1ccc(S(=O)(=O)c2nc(Cc3ccccc3)oc2N2CCOCC2)cc1 returned Tb PYK inh 5% and Sm TGR inh 0.79µM*.
Screening CC1(C)Cc2c(sc3nc(-c4ccccc4)n(N)c(=O)c23)CO1 returned LmPK inh 4%, Tb PYK inh 0%, Cycloheximide cs 11, Shiga toxin inh 46 and Sm TGR inh 1%.
For CCCCOc1ccc(-c2nnc(-c3ccncc3)o2)cc1 the results were LmPK inh -6%, Tb PYK inh 1%, Cycloheximide cs 17*, Shiga toxin inh 56, Giardia FBPA inh -1% and Sm TGR inh 1%.
Screening CC(C)C(=O)Nc1nnc(CCc2ccccc2)s1 returned LmPK inh 2%, Tb PYK inh 2%, Cycloheximide cs 19*, Shiga toxin inh 30, Giardia FBPA inh 13% and Sm TGR inh 16%.
CCOc1ccc(NC(=O)C2Cc3ccccc3N2C(=O)c2ccccc2)cc1 (centres undefined) was read as Tb PYK inh 3% and Sm TGR inh 50µM*.
For COc1cccc(Cn2c(=O)c(-c3cccs3)nc3cnc(N4CCN(C)CC4)nc32)c1 the results were Tb PYK inh -4% and Giardia FBPA inh -4%.
c1ccc(Nc2nc(N3CCOCC3)nc(N3CCOCC3)n2)cc1 was read as LmPK inh 5%, Tb PYK inh -1%, Cycloheximide cs -1, Shiga toxin inh 2, Giardia FBPA inh 3% and Sm TGR inh -6%.
Screening CCOc1ccc(NC(=O)C(C)n2c(=O)cc(C)c3c(C)nn(-c4ccccc4)c32)cc1 (centres undefined) returned Tb PYK inh -4% and Sm TGR inh 5%.
For N/C(=N\c1nc2ccccc2o1)NC(=O)c1ccc(F)cc1 the results were LmPK inh -12%, Tb PYK inh 0%, Cycloheximide cs 32*, Shiga toxin inh 72*, Giardia FBPA inh 7% and Sm TGR inh 3%.
O=C(/C=C/c1cccc(Cl)c1)NCc1cccs1 was read as LmPK inh 3%, Tb PYK inh 0%, Cycloheximide cs 38*, Shiga toxin inh 41*, Giardia FBPA inh 0% and Sm TGR inh -2%.
COc1ccccc1NC(=O)C(=O)NCCc1csc(-c2cccc(F)c2)n1 was read as Tb PYK inh 3% and Sm TGR inh -1%.
CSc1ncc(/C=C2/C(=O)NC(=O)N(c3ccc(C(C)C)cc3)C2=O)cn1 was read as LmPK inh 2%, Tb PYK inh 3%, Cycloheximide cs -5, Shiga toxin inh 1, Giardia FBPA inh 6% and Sm TGR inh 11µM*.
For CC(=Nc1ccccc1)c1sc2ccccc2c1O the results were LmPK inh -27%, Tb PYK inh -5%, Cycloheximide cs 50*, Shiga toxin inh 139*, Giardia FBPA inh 0% and Sm TGR inh 1%.
CCn1c(SCC(=O)c2ccc3c(c2)OCCO3)nnc1-c1ccco1 was read as LmPK inh 5%, Tb PYK inh -28%, Cycloheximide cs 15*, Shiga toxin inh 8, Giardia FBPA inh inconclusive and Sm TGR inh 22µM*.
For O=C(N/N=C/C1CCCCC1)c1ccccn1 the results were LmPK inh -19%, Tb PYK inh -4%, Cycloheximide cs 49*, Shiga toxin inh 166*, Giardia FBPA inh -15% and Sm TGR inh 10%.

From PubChem BioAssay
